Assay outcomes: PubChem, NMMLSC
Compounds with a hit are over-represented: about 3.5% of the library has one in this group of screens.
BoNT-A LC inh2: blocks Botulinum neurotoxin A light chain protease; multiplex microsphere protease substrate cleavage, flow cytometry; inhibition, % at 10 µM; 360,000 tested, 0.17% active
BoNT-F LC inh: BoNT F light chain protease inhibition; Multiplex microsphere protease cleavage assay, flow cytometry; inhibition, % at 10 µM; 360,000 tested, 0.22% active; AID 588497; in the data active = inhibition above about 35%, passing the limit was not always enough; inconclusive = no clear call, values can overlap the other calls
Anthrax LF prot: anthrax lethal factor protease inhibition. P15917. 360,000 tested, 0.12% active. multiplex microsphere protease cleavage assay, LF. AID 588501. inhibition, % at 10 µM
Target sequence (P15917 whole entry, looked up): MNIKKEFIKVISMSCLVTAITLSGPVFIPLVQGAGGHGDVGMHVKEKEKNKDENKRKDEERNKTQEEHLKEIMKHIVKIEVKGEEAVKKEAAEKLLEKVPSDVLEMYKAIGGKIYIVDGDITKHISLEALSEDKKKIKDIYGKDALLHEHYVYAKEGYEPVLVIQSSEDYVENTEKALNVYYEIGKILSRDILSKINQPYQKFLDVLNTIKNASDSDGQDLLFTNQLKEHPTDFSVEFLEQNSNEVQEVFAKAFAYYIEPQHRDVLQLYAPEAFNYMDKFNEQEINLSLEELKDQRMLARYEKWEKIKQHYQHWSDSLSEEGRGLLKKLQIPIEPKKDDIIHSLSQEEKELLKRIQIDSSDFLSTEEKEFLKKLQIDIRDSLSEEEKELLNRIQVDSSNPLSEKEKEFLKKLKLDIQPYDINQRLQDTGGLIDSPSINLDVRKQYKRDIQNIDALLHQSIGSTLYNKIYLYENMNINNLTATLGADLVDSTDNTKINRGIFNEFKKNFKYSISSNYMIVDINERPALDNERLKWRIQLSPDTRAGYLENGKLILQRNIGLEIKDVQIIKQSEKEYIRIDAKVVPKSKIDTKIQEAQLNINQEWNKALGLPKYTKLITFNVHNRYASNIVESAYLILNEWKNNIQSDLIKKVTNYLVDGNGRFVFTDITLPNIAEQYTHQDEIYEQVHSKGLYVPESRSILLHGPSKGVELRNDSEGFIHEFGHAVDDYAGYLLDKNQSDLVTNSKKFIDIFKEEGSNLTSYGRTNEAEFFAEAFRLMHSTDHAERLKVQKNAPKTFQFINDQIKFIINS
Bead autofluor: flagged as autofluorescent in microsphere protease counterscreen; 360,000 tested, 3.1% active; compound autofluorescence counterscreen, microsphere flow cytometry; active compounds read high; fluorescence intensity (test concentration not listed); AID 624483; in the data active = fluorescence intensity above about 16000; inconclusive = no clear call, values can overlap the other calls
A number is an active result; . = inactive; ? = inconclusive; ! = repeats disagree. Cut-off read from the data, not from the text of the source, unless noted: active = inhibition above about 30%; inconclusive = no clear call, values can overlap the other calls; inactive = below that.

SMILES | BoNT-A LC inh2 | BoNT-F LC inh | Anthrax LF prot | Bead autofluor
Cc1ccc([N+](=O)[O-])cc1N=Cc1ccc(Br)s1 | . | . | . | 20554
Cc1ccc(S(=O)(=O)NNc2ccccc2)cc1 | ? | . | . | 16260
COc1ccc(OC)c(NC(=O)COc2ccc(S(=O)(=O)N3CCCC3)cc2)c1 | . | . | . | .
CSc1ccc(C(O)c2ncc(-c3ccc(F)cc3)[nH]2)cc1 (stereo not drawn) | . | . | . | .
Cc1ccc(-n2c(C)cc(/C=N/NC(=O)c3ccc(CN4CCOCC4)cc3)c2C)cc1 | . | . | . | 19963
CCCC(C(=O)Nc1ccncc1)c1ccccc1 (stereo not drawn) | . | . | . | .
COc1ccc(C(=O)OCC(=O)c2cc(OC)ccc2OC)c(OC)c1 | . | . | . | .
COC(=O)c1cc(=O)n2c(sc3ccccc32)c1C#N | . | . | . | .
CCOc1ccc(C(=O)OCC(=O)Nc2nc(OC)cc(OC)n2)cc1OCC | ? | . | . | 23423
O=C(Cn1ccc2ccccc2c1=O)NCCC(=O)Nc1ccc2c(c1)OCCO2 | ? | . | . | 20380
c1ccc2c(CN3CCCCCCC3)c[nH]c2c1 | . | . | . | 17395
CC1CCC(NC(=O)c2nn(C)c(=O)c3ccccc23)CC1 (stereo not drawn) | . | . | . | .
CCOC(=O)C1=C(C)N=c2sc(=Cc3cc(Cl)c(OCC(=O)O)c(Cl)c3)c(=O)n2C1c1cccc(OC)c1 (stereo not drawn) | . | . | . | .
Cn1c(O)c(/C=N/c2ncccn2)c(=O)n(C)c1=O | . | . | . | 21865
COC(=O)Nc1ccc(S(=O)(=O)N2CCCC(C(=O)NCC3CCCO3)C2)cc1 (stereo not drawn) | . | . | . | .
Cc1oc2ccc(OC(=O)N3CCOCC3)cc2c1C(=O)OC(C)C | . | . | . | 23451
CCN(CC(=O)NCc1ccc(Cl)cc1)C(=O)CCc1ccccc1O | . | . | . | .
C/C(=N/NC(=O)CNc1ccc(Cl)cc1C)c1ccc(C)cc1 | . | . | . | .
O=C(CSc1nc2ccccc2s1)Nn1cnnc1 | . | . | . | .
COc1ccc(-c2nnc3sc(COc4ccc(C)cc4)nn23)cc1 | . | ? | . | .
CCCCOCCCNc1ncnc2c1[nH]c1ccccc12 | . | . | . | 23545
CCOC(=O)C1CCCN(S(=O)(=O)c2ccccc2)C1 (stereo not drawn) | . | . | . | 22239
O=C(NC1CC(=O)c2sccc21)c1ccc(Cl)cc1Cl (stereo not drawn) | . | . | . | .
COc1cccc(OCCOc2c(OC)cccc2OC)c1 | . | 37 | . | .
O=[N+]([O-])c1ccc2nccn2c1 | . | . | . | 24475
SMILES | BoNT-A LC inh2 | BoNT-F LC inh | Anthrax LF prot | Bead autofluor
NC(=S)NN=C1CCSCC1 | . | . | . | .
CCOC(=O)C1CCN(Cc2cnc(Oc3ccc(C(C)(C)C)cc3)s2)CC1 | . | . | . | 21136
c1ccc(CN2CCN(Cc3c[nH]c4ccccc34)CC2)cc1 | . | ? | . | .
CC(NC(=O)Cn1cnc([N+](=O)[O-])n1)c1ccccc1 (stereo not drawn) | . | . | . | .
CCCCOc1ccc(C(=O)OCC(=O)Nc2cc(C)on2)cc1 | . | . | . | .
COc1ccc(CC(=O)Nc2ccc(S(=O)(=O)Nc3ncccn3)cc2)cc1OC | . | . | . | .
Cc1ccc(CNC(=O)c2ccc(S(=O)(=O)N3CCCCC3)cc2)cc1 | . | . | . | .
CCN1CCN(C(c2cc3cc4c(cc3[nH]c2=O)OCO4)c2nnnn2C(C)(C)CC)CC1 (stereo not drawn) | . | . | . | 20945
CCOC(=O)Cc1csc(NC(=O)c2ccoc2C)n1 | . | . | . | 23823
CC1CCN(C(=O)CSc2ccc(-c3cccc([N+](=O)[O-])c3)nn2)CC1 | . | . | . | .
CC[C@]12c3[nH]c4cc(-c5ccco5)ccc4c3CCN1C(=O)[C@@H](CC(=O)NCCCOC)C[C@@H]2C(=O)N1CCN(C(=O)c2ccco2)CC1 | . | . | . | .
Cc1ccc(NC(=O)c2cc(-n3cnnc3)ccc2Cl)cc1 | . | . | . | 16625
Cc1occc1-c1n[nH]c(=S)n1CC(C)C | . | . | . | 23617
COc1cccc(-c2nc(COc3ccc(Cl)cc3Cl)no2)c1 | . | . | . | .
O=C(Nc1cccc(C(F)(F)F)c1)c1ccc(Cn2cc(Br)cn2)o1 | . | . | . | 17799
O=C(Cn1cncn1)NCc1cccc2ccccc12 | ? | . | . | 22835
COc1ccc(/C=C2/SC(=O)N(NS(=O)(=O)c3ccccc3)C2=S)cc1OC | . | . | . | 21520
CC(NC(=O)c1cccc(F)c1)C(c1cccs1)N1CCN(C)CC1 (stereo not drawn) | . | . | . | 23669
CCCCNC(=O)CN1CCC2(O)CCCCC2C1c1ccccc1OC (stereo not drawn) | . | . | . | .
COc1cccc(C(O)c2nc(-c3cccc(C#N)c3)cs2)c1 (stereo not drawn) | . | . | . | .
O=C(NC1CCCCC1)c1ccc(S(=O)(=O)NCc2ccco2)cc1 | . | . | . | 21532
CC1(C)CC(=O)C=C(NCc2ccc(C(=O)O)cc2)C1 | . | . | . | ?
Cc1ccc(OCCNC(=O)c2cccc(S(=O)(=O)NCc3ccccc3)c2)cc1 | . | . | . | .
COC(=O)c1ccc(C(=O)OC)c(NC2=NS(=O)(=O)c3ccccc32)c1 | . | . | . | 23866
CCn1c(SCC(=O)c2ccccc2)nc2ccccc2c1=O | . | . | . | .
SMILES | BoNT-A LC inh2 | BoNT-F LC inh | Anthrax LF prot | Bead autofluor
COc1cccc(C(CC(=O)Nc2cccc3ccccc23)NC(=O)c2ccccc2)c1 (stereo not drawn) | . | . | . | 19845
CCN(CC)CCSc1nc(O)c(-c2ccccc2)c(=O)[nH]1 | . | . | . | 17285
O=C(NCCCO)c1nnc(Cc2c(F)cccc2Cl)o1 | . | . | . | .
COc1ccc(-c2nnc3sc(COc4ccccc4)nn23)cc1 | . | . | . | 20311
COc1ccc(C(=O)Nn2c(SCC(=O)NCc3ccccc3)nc3ccccc3c2=O)cc1 | . | . | . | .
CN(C)c1ccc(-c2noc(C3CCN(S(=O)(=O)c4cccc(Cl)c4)CC3)n2)cc1 | ? | . | . | 17481
CCCCC(=O)Nc1cccc(NC(=O)c2ccccc2Br)c1 | . | . | . | 20490
COc1cc(-c2nnc3sc(-c4ccco4)nn23)cc(OC)c1OC | ? | . | . | 23532
O=C(NCC1CC1)c1cccs1 | . | . | . | .
O=C(O)c1cccc(N2C(=O)c3cccnc3C2=O)c1 | ? | . | . | 23303
CCOC(=O)C1CN(S(=O)(=O)c2ccccc2)C1 | . | . | . | .
O=C(CSCc1cccc(Cl)c1)NCc1ccc2c(c1)OCO2 | . | . | . | 21289
CC(C)NC(=O)C1CCCN(S(=O)(=O)c2ccc(-n3cnnn3)cc2)C1 (stereo not drawn) | . | . | . | 16890
COc1cc(NCC2COc3c(ccc(OC)c3OC)C2=O)c([N+](=O)[O-])cc1OC (stereo not drawn) | . | . | . | .
CCN(CCCNC(=O)COc1cc(=O)n(C)c2ccccc12)c1cccc(C)c1 | . | . | . | 17522
CCN1/C(=N\N)c2cccc3cccc1c23 | 39.3 | . | . | .
O=C(NC1CCS(=O)(=O)C1)Oc1ccccc1 (stereo not drawn) | . | . | . | .
Cc1cccc(NS(=O)(=O)c2ccc(C)c(C(=O)NC3CCN(Cc4ccccc4)CC3)c2)c1 | . | . | . | 30942
COc1ccc(S(=O)(=O)NNC(=O)Nc2ccc(F)cc2F)c(OC)c1 | . | . | . | .
CS(=O)(=O)N1CCN(c2ccccc2NC(=O)c2ccc(-c3ccc(Br)cc3)o2)CC1 | . | . | . | 16514
CCn1c(SCc2ccc(C#N)cc2)nnc1-c1ccc(S(=O)(=O)N2CCCCC2)cc1 | . | . | . | .
COc1ccccc1Oc1ccc(S(=O)(=O)NCc2ccccn2)cc1 | . | . | . | 23518
